# Compound activity from PubChem.
# The list is not random: actives were taken first. Their share in the collection is about 7.2%.
# RE007 growth inh – less growth of the S. pombe RE007 Vpr strain. AID 651644. actives 0.21% (n = 360,000). S. pombe RE007 Vpr strain, BacTiter-Glo ATP luminescence, 24 h. Potency, µM (doses to about 92.2 µM), for the others: top-dose activity change, negative = less growth, actives largely listed as inhibitors; active means well fitted falling curve with a large enough effect; inconclusive means small, poorly fitted or top-dose-only effect; inactive means no such curve, though single readings can be large or run the other way; further: nearly all actives have a fitted effect of over 50% in size
#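 Fission yeast RE007 carrying one integrated HIV-1 vpr copy, seeded at OD 0.01 in PMG+AL medium with 23 nL pinned compound. Grown 24 h at 30 degrees; viability read by BacTiter-Glo luminescence after 5 min.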
# Lassa entry inh – inhibitors of Lassa virus binding or cell entry; Lassa virus pseudotype entry inhibition, cell reporter; Potency, µM (series often up to 37.9 µM), for the others: at the highest dose activity change, negative = inhibition, most hits filed as inhibitors; actives 1.2% (n = 300,000); AID 540256; calls by dose curve; tested in HEK293 cells; further: nearly all actives have a fitted effect of over 50% in size
# HCV inhibitor – blocks hepatitis C virus; Huh7.5.1 HCVcc-Cre infection, luciferase reporter, 44 h; AID 651820; actives 3.4% (n = 340,000); Potency, µM (doses to about 41.8 µM), for the others: top-dose activity change, negative = inhibition, actives largely listed as inhibitors
#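 Cells (1,000/well) were plated 4 h before compound, then infected with HCVcc-Cre virus (~0.5 moi). After 44 h further culture, infection was read as luciferase luminescence following a 15 min substrate incubation at room temperature.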
# Sm TGR inh – S. mansoni TGR enzyme inhibition. Q962Y6. purified TGR, DTNB reduction, TNB absorbance 405 nm. actives 3% (n = 360,000). Potency, µM (series often up to 114 µM), for inactives: top-dose activity change, negative = inhibition, hits mostly inhibitors; further: nearly all actives have a fitted effect of over 60% in size
#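 First, TGR (20 nM dispensed) and NADPH were mixed with compound. Second, a 15 min room-temperature incubation followed. Third, further NADPH and then DTNB were added to start the reaction. Finally, TNB absorbance was monitored kinetically.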
# MARV entry inh – blocks Marburg virus binding to or entry into cells. actives 1.8% (n = 300,000). Marburg virus pseudotyped entry inhibition, cell reporter. Potency, µM (doses to about 37.8 µM), for inactives: at the highest dose activity change, negative = inhibition, usual class: inhibitors; calls by dose curve; tested in HEK293 cells
# FMDV antiviral – blocks foot and mouth disease virus | FMDV antiviral cell-based qHTS | Potency, µM (top dose mostly 57.9 µM), without a hit: at the highest dose activity change, negative = inhibition, actives largely listed as inhibitors | actives 1.2% (n = 410,000); calls by dose curve; tested in HEK293T cells; further: read-out not given here; nearly all actives have a fitted effect of over 45% in size
# Starred values were filed as active, the others as inactive; ? = inconclusive; . = no result shown; [ ] = remark or other dose. Unless noted, the call rests on the fitted dose curve; in most records, active means well fitted curve in the direction sought with a large enough effect; inconclusive means small, poorly fitted or top-dose-only effect, or another doubt; inactive means no such curve, though single readings can be large; an effect the other way counts as inactive or inconclusive. On the % scale 0 is the no-effect control and ±100 the full control effect; potency means the concentration at half of the fitted maximal effect.
SMILES,RE007 growth inh,Lassa entry inh,HCV inhibitor,Sm TGR inh,MARV entry inh,FMDV antiviral
Cc1ccccc1NC(=S)NNc1ncc(C(F)(F)F)cc1Cl,-5.7%,-39.0%,-5.2%,-3.9%,?,-26.3%
CCc1nn(C(C)C(=O)NC2CCCCCC2)c(=O)c2cc3occc3n12 (stereo unspecified),10.8%,18.0%[46.1 µM],10µM*,-1.5%,20.6%[46.1 µM],22.9%
O=C(O)c1cccc(NC(=S)NC(=O)c2cccc(OCc3ccccc3)c2)c1,10.9%,.,-4.0%,25.1µM*,.,25.1%
COc1ccc(NC(=O)COC(=O)c2ccc([N+](=O)[O-])o2)cc1Cl,-12.1%,0.5%[46.1 µM],4.9%,25.1µM*,3.0%[46.1 µM],25.5%
Cc1nc(Nc2ccccc2)sc1-c1ccccc1,35.5µM*,?,?,1.1%,?,0.0%
Clc1ccc(CNc2ccc(N3CCN(Cc4ccccc4)CC3)cc2)cc1,2.3%,?,10µM*,-20.7%,?,?
C=CCOC(=O)N[C@H](c1ccc(-c2ccccc2)cc1)[C@H](C)C=CCC(=O)OC,.,?,.,.,-3.8%[14.2 µM],.
COc1ccc(C(C)(C)C)cc1NC(=O)c1ccc[n+]([O-])c1,3.5%,-4.4%[46.1 µM],1.2%,4.7%,?,3.0%
Cc1ccc(C)c(Cn2c(C(C)NC(=O)c3ccc(F)cc3)nc3ccccc32)c1 (stereo unspecified),.,17.5%[46.1 µM],.,?,3.1%[46.1 µM],-20.6%
Cn1cc(C(=O)N/N=C/c2ccc3c(c2)OCO3)c2ccccc21,-16.0%,-11.2%[46.1 µM],?,5.4%,12.6µM*,2.3%
COc1ccc(-c2csc(N(CCCN3CCOCC3)C(=O)c3ccco3)n2)cc1,-0.2%,?,10µM*,0.0%,?,-15.3%
CCCOc1ccc(NC(=O)CC2C(=O)N(c3ccc(C)cc3)C(=O)N2C(C)C)cc1 (stereo unspecified),.,?,.,4.8%,.,-4.3%
O=c1c2ccccc2nc2n1C(CSc1ccccc1)CS2 (stereo unspecified),-7.9%,8.3%[46.1 µM],17.0%,-5.6%,23.1%[46.1 µM],28.8%
COc1ccc(C(=O)CSc2nc(C)cc(=O)[nH]2)cc1,-5.9%,-1.8%,19.1%,-1.8%,22.1%,28.5%
COc1cc(OC)c(C2=NOC(C(=O)N3CCCc4ccccc43)C2)cc1Cl (stereo unspecified),3.9%,0.9%,5.62µM*,0.2%,?,29.9%
CC(C)(C)OC(=O)N(CCc1ccccc1)Cc1ccc(OCc2cccc(NC(=O)C3CC3)c2)cc1,6.7%,.,12.6µM*,.,.,22.4µM*
CC(=O)Nc1ccc(C23CC4CC(CC(C4)C2)C3)cc1,9.6%,.,-0.6%,-7.1%,.,30.5%
Cc1ccc2c(c1)cc(C)c1nnc(SCC(=O)NCc3ccco3)n12,-0.3%,-2.6%,?,-22.8%,4.1%,.
Cn1cnc([N+](=O)[O-])c1Sc1ccc([N+](=O)[O-])cc1,34.4%,-28.6%,-3.2%,.,?,22.4µM*
COc1cccc(C(=O)NCC(c2ccc3c(c2)OCO3)N2CCN(C)CC2)c1 (stereo unspecified),.,1.3%[46.1 µM],.,8.0%,.,-8.0%
Cc1ccc(-c2csc(NC(=O)C3CC(=O)N(Cc4ccco4)C3)n2)cc1 (stereo unspecified),4.5%,?,-28.5%,?,?,?
Cc1cc(-n2c(C)nc3ccccc3c2=O)ccc1NC(=O)c1cccc([N+](=O)[O-])c1C,.,?,.,-1.4%,.,-3.6%
CCOC(=O)C1CCN(C(=O)c2ccc(-n3ccc4ccccc43)s2)CC1,.,-4.2%[46.1 µM],.,11.9%,.,17.5%
COc1cc(CN2C[C@@H](CO)O[C@@H](n3cnc4c(NCc5ccco5)ncnc43)C2)cc(OC)c1OC,-4.9%,.,.,.,.,-1.6%
COc1ccc(CC(=O)Nc2sc3c(c2C#N)CC(C)(C)NC3(C)C)cc1OC,1.8%,.,-15.3%,89.1µM*,.,?
COc1ccc(Nc2nc(N)nc(CSc3nc4cc(OC)ccc4s3)n2)cc1,.,-20.1%[46.1 µM],.,2.0%,-22.3%[46.1 µM],?
